Values without a mark were called inactive. For some assays here: Measured potencies and affinities stand elsewhere. Active and inactive are the calls of the source. Unless noted, no rule for the calls is given here.
Experiments:
[1] = antimalarial activity against Dd2 strain (AID 2302;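 active = growth inhibition above 50% at the single 2 µM test dose, taken to imply half-maximal potency below 2 µM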;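 also: 0% = DMSO untreated growth and 100% = chloroquine plus artemisinin killed control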); conditions: P. falciparum Dd2 in RBCs, LDH growth readout, 72 h; at 2 µM; hits give high values
[2] = human hepatoma cell viability loss – ATP luminescence, cytotoxicity control for P. falciparum antimalarial project, primary screen (AID 2303;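 active = inhibition above 50%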;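 also: 0% = DMSO wells and 100% = digitonin-killed cells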); conditions: HepG2 viability, 24-48 h, at 10 µM, hits give high values
[3] = molecular target: L-lactate dehydrogenase (Plasmodium falciparum (isolate CDC / Honduras)) (UniProt Q27743); assay: PfLDH activity inhibition – cell lysate, 3D7 strain, counter-screen for P. falciparum growth inhibition project (AID 2304);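 also: 0% = vehicle and 100% = reference inhibitor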; conditions: P. falciparum 3D7 crude extract, LDH APAD/NBT absorbance; at 2 µM; hits give high values
Chain of L-lactate dehydrogenase (Plasmodium falciparum (isolate CDC / Honduras)) (Q27743 whole entry, looked up): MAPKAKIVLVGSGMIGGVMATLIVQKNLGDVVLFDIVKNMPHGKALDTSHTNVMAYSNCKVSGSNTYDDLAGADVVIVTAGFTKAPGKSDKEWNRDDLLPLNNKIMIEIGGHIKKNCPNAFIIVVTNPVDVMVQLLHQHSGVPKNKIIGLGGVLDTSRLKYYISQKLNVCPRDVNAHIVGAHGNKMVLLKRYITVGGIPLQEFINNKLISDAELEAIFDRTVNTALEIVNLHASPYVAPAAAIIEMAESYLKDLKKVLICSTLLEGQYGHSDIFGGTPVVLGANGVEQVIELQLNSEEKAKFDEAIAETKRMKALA

[4] = inhibition of 3D7 malaria parasite growth – strain 3D7 (AID 2306);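 also: 0% = DMSO wells and 100% = chloroquine plus artemisinin control wells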; conditions: P. falciparum 3D7 erythrocytic growth, LDH absorbance, 72 h; at 2 µM; hits give high values
[5] = molecular target: Calcium-dependent protein kinase 1 (Plasmodium falciparum (isolate 3D7)) (UniProt P62344); assay: PfCDPK1 kinase inhibitors, biochemical, TCAMS library (AID 1159585; cut-off not given, nearly all actives have IC50 up to about 0.98 µM;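 also: inhibitors leave more ATP so luminescence rises with inhibition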); conditions: recombinant PfCDPK1, Kinase-Glo ATP depletion luminescence
Chain of Calcium-dependent protein kinase 1 (Plasmodium falciparum (isolate 3D7)) (P62344 whole entry, looked up): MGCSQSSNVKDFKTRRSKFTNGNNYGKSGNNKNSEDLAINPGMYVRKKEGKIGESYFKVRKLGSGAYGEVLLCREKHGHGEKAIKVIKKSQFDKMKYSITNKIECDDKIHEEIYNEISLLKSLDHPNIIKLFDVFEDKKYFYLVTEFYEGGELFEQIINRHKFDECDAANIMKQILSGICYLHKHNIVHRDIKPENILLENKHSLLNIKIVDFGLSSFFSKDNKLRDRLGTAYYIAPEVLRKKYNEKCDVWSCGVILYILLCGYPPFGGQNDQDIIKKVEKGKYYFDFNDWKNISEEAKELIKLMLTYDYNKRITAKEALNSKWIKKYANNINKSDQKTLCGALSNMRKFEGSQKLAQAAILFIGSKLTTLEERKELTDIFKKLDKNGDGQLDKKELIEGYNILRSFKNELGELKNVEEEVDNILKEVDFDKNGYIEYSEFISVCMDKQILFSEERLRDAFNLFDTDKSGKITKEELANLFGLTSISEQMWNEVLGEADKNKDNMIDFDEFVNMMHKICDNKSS

[6] = molecular target: Plasmodium falciparum protein kinase 6 (PK6, PF3D7_1337100) (UniProt Q8IDW1); assay: PfPK6 kinase inhibitors, biochemical, TCAMS library (AID 1159586); conditions: recombinant PfPK6, Kinase-Glo ATP depletion luminescence
Chain of Plasmodium falciparum protein kinase 6 (PK6, PF3D7_1337100) (Q8IDW1 1-305): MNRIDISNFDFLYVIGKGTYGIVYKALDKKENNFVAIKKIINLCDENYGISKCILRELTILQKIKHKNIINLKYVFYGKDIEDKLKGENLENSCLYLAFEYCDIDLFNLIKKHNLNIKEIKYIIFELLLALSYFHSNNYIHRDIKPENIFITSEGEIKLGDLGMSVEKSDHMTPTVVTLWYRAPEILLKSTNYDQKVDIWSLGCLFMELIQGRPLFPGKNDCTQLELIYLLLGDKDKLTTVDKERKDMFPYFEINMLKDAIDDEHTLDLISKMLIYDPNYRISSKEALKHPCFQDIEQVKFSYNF

[7] = molecular target: Protein kinase 7 (PK7), Plasmodium falciparum 3D7 (PF3D7_0213400) (UniProt Q7YTF7); assay: inhibition of Plasmodium PK7 catalytic activity – biochemical, TCAMS antimalarial set, Kinase-Glo luminescence (AID 1159587); conditions: recombinant PfPK7, Kinase-Glo ATP depletion luminescence
Chain of Protein kinase 7 (PK7), Plasmodium falciparum 3D7 (PF3D7_0213400) (Q7YTF7 1-343): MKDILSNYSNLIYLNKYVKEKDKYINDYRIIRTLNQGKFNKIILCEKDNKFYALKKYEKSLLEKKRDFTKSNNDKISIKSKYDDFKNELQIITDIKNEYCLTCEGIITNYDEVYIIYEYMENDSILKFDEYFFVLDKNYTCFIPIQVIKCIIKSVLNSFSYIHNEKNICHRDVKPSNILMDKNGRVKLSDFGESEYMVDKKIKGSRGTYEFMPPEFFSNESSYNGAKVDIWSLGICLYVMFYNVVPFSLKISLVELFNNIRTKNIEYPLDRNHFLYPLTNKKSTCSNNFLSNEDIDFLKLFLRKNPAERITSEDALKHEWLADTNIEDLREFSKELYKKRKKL

[8] = molecular target: Calcium-dependent protein kinase 4 (Plasmodium falciparum (isolate 3D7)) (UniProt Q8IBS5); assay: PfCDPK4 kinase inhibitors, biochemical, TCAMS library (AID 1159588; cut-off not given, nearly all actives have IC50 up to about 0.91 µM); conditions: recombinant PfCDPK4, Kinase-Glo ATP depletion luminescence
Chain of Calcium-dependent protein kinase 4 (Plasmodium falciparum (isolate 3D7)) (Q8IBS5 whole entry, looked up): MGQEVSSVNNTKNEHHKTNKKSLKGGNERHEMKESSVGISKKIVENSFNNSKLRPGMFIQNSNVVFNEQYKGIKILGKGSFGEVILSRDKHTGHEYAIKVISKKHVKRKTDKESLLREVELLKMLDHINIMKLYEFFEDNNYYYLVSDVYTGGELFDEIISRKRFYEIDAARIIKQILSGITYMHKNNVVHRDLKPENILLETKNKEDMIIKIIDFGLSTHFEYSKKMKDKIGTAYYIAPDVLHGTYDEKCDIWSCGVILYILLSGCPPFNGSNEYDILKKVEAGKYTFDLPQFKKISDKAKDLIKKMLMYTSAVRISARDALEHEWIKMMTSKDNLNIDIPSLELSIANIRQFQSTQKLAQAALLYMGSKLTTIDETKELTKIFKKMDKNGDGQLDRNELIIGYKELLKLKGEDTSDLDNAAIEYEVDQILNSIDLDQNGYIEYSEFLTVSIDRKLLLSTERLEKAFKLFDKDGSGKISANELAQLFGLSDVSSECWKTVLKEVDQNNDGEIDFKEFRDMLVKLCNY

SMILES | growth inhibition [1] | inhibition [2] | inhibition [3] [%] | growth inhibition [4] | outcome [5] | outcome [6] | outcome [7] | outcome [8]
C[C@H](Cc1ccc(OCCNC[C@H](O)c2cccc(Cl)c2)cc1)NC[C@H](O)c1ccc(Cl)c(Cl)c1 | 64% (active) | 69% (active) | 4 | 83% (active) | inactive | inactive | inactive | inactive
Cc1cc(N(C)C)nc(Nc2ccc(NC(=O)c3ccccc3C)cc2)n1 | 16% | -5% | -2 | 93% (active) | inactive | inactive | inactive | inactive
Cc1cccc2[nH]c(-c3cccc(-c4ccc(NC(=O)COc5ccccc5C(N)=O)cc4)c3)nc12 | 47% | 18% | -8 | 101% (active) | inactive | inactive | inactive | inactive
CN1CCN(CCCN(Cc2cccc(-c3cccc(CNCc4ccc5c(c4)OCO5)c3)c2)C(=O)CCC2CCCC2)CC1 | 80% (active) | 85% (active) | 1 | 98% (active) | inactive | inactive | inactive | inactive

Source: PubChem BioAssay
